Read-out in test [1]: Human Leukocyte Antigen - DR isotype (HLADR), HLA-DRA (gene 3122)
Kind of test: BSK_3C_HLADR: BioMAP Diversity Plus: 3C Assay for Human Leukocyte Antigen - DR isotype (HLADR) Biomarker Activity (AID 2283019).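 As to outcome: ELISA of cell-surface HLA-DR on HUVEC 24 h after dosing.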 The conditions noted are these: primary human endothelial cells (HUVEC); actives raise or lower the signal. In a few lines:
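Endothelial cells from human umbilical vein are treated with test chemical; after 24 h, HLA-DR levels are measured by ELISA. Data are fitted in both directions using DMSO as the baseline.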

Read-out in test [2]: Interleukin-8 (IL8), CXCL8 (gene 3576)
In words: BSK_3C_IL8: BioMAP Diversity Plus: 3C Assay for Interleukin-8 (IL8) Biomarker Activity (AID 2283020). The note with it: primary human endothelial cells (HUVEC); actives raise or lower the signal. In a few lines: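 Endothelial primary cells of human umbilical vein origin are dosed with chemical; after 24 h the IL-8 biomarker is measured by ELISA, and concentration–response is fitted in both directions versus DMSO.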

Read-out in test [3]: Monokine induced gamma interferon (MIG), CXCL9 (gene 4283)
In words: BSK_3C_MIG: BioMAP Diversity Plus: 3C Assay for Monokine induced gamma interferon (MIG) Biomarker Activity (AID 2283021). The note with it: primary human endothelial cells (HUVEC); actives raise or lower the signal. In a few lines: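 Endothelial primary cells (human umbilical vein) are dosed with test chemical in the 3C system. MIG levels are measured by ELISA at 24 h and fitted in both directions relative to DMSO.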

For test [4], the target named is human Vitamin D Receptor (VDR), VDR (gene 7421) (UniProt P11473). In words: ATG_VDR_TRANS: Attagene TRANS-FACTORIAL HepG2 Assay for human Vitamin D Receptor (VDR) (AID 2283022; active = hit-call score of the fitted dose curve at least 0.9, where 1 is the maximum). In a few lines:
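Fluorescence of labelled reporter cDNA fragments, resolved by capillary electrophoresis, gives mRNA induction after 24 h treatment of HepG2 cells carrying transfected Gal4-fusion reporter units. Activity is fitted in the positive direction with DMSO as baseline.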

Test [5] can be described thus: BSK_3C_SRB: Viability Assessment in the BioMAP Diversity Plus: 3C Assay (AID 2283023).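 Also: fitted both ways against DMSO so a hit may be signal rise or drop.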 The conditions noted are these: primary human endothelial cells (HUVEC). In a few lines:
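Cells were dosed with chemical, cultured 24 h, fixed with 10% TCA, stained with 0.1% SRB and read at 560 nm. Human umbilical vein endothelium was used; DMSO served as negative control and baseline.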

Read-out in test [6]: Matrix Metallopeptidase 1 (MMP1), MMP1 (gene 4312)
In words: BSK_BE3C_MMP1: BioMAP Diversity Plus: BE3C Assay for Matrix Metallopeptidase 1 (MMP1) Biomarker Activity (AID 2283024). The note with it: primary human bronchial epithelial cells; actives raise or lower the signal. In a few lines:
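MMP1 signal, measured by ELISA after a 24 h chemical exposure of human primary bronchial epithelial cells, is analysed with bidirectional fitting using DMSO as negative control.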

Test [7] in a line: BSK_3C_Vis: BioMAP Diversity Plus: 3C Assay for Morphology Visualization (AID 2283025).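 Also: fitted both ways so gain or loss versus DMSO counts.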 The conditions noted are these: primary human endothelial cells (HUVEC). In a few lines: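 Morphology read by light microscopy serves as a background control for the multiplexed 3C assay in human umbilical vein endothelial cells, taken 24 h after dosing, with DMSO as the negative control and bidirectional curve fitting.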

Read-out in test [8]: Pselectin, SELP (gene 6403)
In words: BSK_4H_Pselectin: BioMAP Diversity Plus: 4H Assay for Pselectin Biomarker Activity (AID 2283026). The conditions noted are these: primary human endothelial cells (HUVEC); actives raise or lower the signal. In a few lines:
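Endothelial primary cells (human umbilical vein) are dosed, incubated 24 h, and assayed for surface P-selectin by ELISA; responses in either direction are fitted relative to the DMSO negative control.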

A short description of test [9]: BSK_4H_SRB: Viability Assessment in the BioMAP Diversity Plus: 4H Assay (AID 2283027).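 Also: cells exposed to compound for 24 h before staining.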 The note with it: primary human endothelial cells (HUVEC). In a few lines:
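HUVEC, 24 h post-dose; 10% TCA fix, 0.1% SRB stain, A560 nm. Total protein = overt cytotoxicity, parallel to biomarker read. Bidirectional fit vs DMSO baseline.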

A short description of test [10]: BSK_BE3C_SRB: Viability Assessment in the BioMAP Diversity Plus: BE3C Assay (AID 2283028). The conditions noted are these: primary human bronchial epithelial cells. In a few lines: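 Overt cytotoxicity was assessed as total protein in confluent human primary bronchial epithelial cultures 24 h after chemical addition, using 0.1% sulforhodamine B staining read at 560 nm.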

Read-out in test [11]: Thrombomodulin, THBD (gene 7056)
Kind of test: BSK_3C_Thrombomodulin: BioMAP Diversity Plus: 3C Assay for Thrombomodulin Biomarker Activity (AID 2283029). The note with it: primary human endothelial cells (HUVEC); actives raise or lower the signal. In a few lines:
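Endothelial cells from umbilical vein are dosed with test chemical and incubated 24 h. Thrombomodulin is then quantified by ELISA, with DMSO serving as negative control and activity baseline.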

Read-out in test [12]: Human Leukocyte Antigen - DR isotype (HLADR), HLA-DRA (gene 3122)
Kind of test: BSK_BE3C_HLADR: BioMAP Diversity Plus: BE3C Assay for Human Leukocyte Antigen - DR isotype (HLADR) Biomarker Activity (AID 2283032). The note with it: primary human bronchial epithelial cells; actives raise or lower the signal. In a few lines: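 Chemicals are dosed onto BE3C bronchial epithelial cultures of human origin and left 24 h. HLA-DR is then measured by ELISA, and the endpoint is fitted in both directions using DMSO as the activity baseline.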

Read-out in test [13]: Vascular cell adhesion molecule 1 (VCAM1), VCAM1 (gene 7412)
In words: BSK_4H_VCAM1: BioMAP Diversity Plus: 4H Assay for Vascular cell adhesion molecule 1 (VCAM1) Biomarker Activity (AID 2283033).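 As to outcome: cell-surface VCAM-1 protein measured by ELISA.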 The note with it: primary human endothelial cells (HUVEC); actives raise or lower the signal. In a few lines:
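Chemicals are added to primary human umbilical vein endothelial cells. After 24 h, VCAM-1 levels are measured by ELISA. Values come from bidirectional fitting referenced to DMSO.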

Read-out in test [14]: Interferon-gamma inducible Protein 10 (IP10), CXCL10 (gene 3627)
Kind of test: BSK_BE3C_IP10: BioMAP Diversity Plus: BE3C Assay for Interferon-gamma inducible Protein 10 (IP10) Biomarker Activity (AID 2283034). The note with it: primary human bronchial epithelial cells; actives raise or lower the signal. In a few lines:
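IP-10 quantified by ELISA serves as the endpoint. Cells: primary human bronchial epithelium, read 24 h after compound addition. Activity is derived by bidirectional fitting with DMSO as negative control.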

Read-out in test [15]: Transforming growth factor beta 1 (TGFb1), TGFB1 (gene 7040)
Kind of test: BSK_BE3C_TGFb1: BioMAP Diversity Plus: BE3C Assay for Transforming growth factor beta 1 (TGFb1) Biomarker Activity (AID 2283036;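 also: TGF-b1 protein level measured by ELISA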). The conditions noted are these: primary human bronchial epithelial cells; actives raise or lower the signal. In a few lines:
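Bronchial epithelial primary cells are treated with test chemical, then TGF-b1 is quantified by ELISA after 24 hours. Values derive from bidirectional fitting against DMSO, with cytotoxicity checked by SRB staining in parallel cultures.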

Read-out in test [16]: Plasminogen activator inhibitor-1 (PAI1), SERPINE1 (gene 5054)
In words: BSK_BE3C_PAI1: BioMAP Diversity Plus: BE3C Assay for Plasminogen activator inhibitor-1 (PAI1) Biomarker Activity (AID 2283037). The note with it: primary human bronchial epithelial cells; actives raise or lower the signal. In a few lines:
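Values derive from bidirectional fitting against DMSO baseline of PAI-1 levels, measured by ELISA in human bronchial epithelial cells 24 h after compound addition.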

Read-out in test [17]: Urokinase-type plasminogen activator receptor (uPAR), PLAUR (gene 5329)
In words: BSK_4H_uPAR: BioMAP Diversity Plus: 4H Assay for Urokinase-type plasminogen activator receptor (uPAR) Biomarker Activity (AID 2283030). The note with it: primary human endothelial cells (HUVEC); actives raise or lower the signal. In a few lines: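 Chemicals are dosed onto human vascular endothelial primary cells (umbilical vein). After 24 h, uPAR is read by ELISA. Gain or loss of signal is fitted relative to DMSO.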

Read-out in test [18]: Vascular endothelial growth factor receptor 2 (Homo sapiens) (UniProt P35968)
Kind of test: BSK_4H_VEGFRII: BioMAP Diversity Plus: 4H Assay for Vascular endothelial growth factor receptor 2 (VEGFR2) Biomarker Activity (AID 2283031). The note with it: primary human endothelial cells (HUVEC); actives raise or lower the signal. In a few lines:
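VEGFRII levels on human vascular endothelial primary cells were determined by ELISA at 24 hours post-dosing, with gain- or loss-of-signal fitted against DMSO controls.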

Read-out in test [19]: Monokine induced gamma interferon (MIG), CXCL9 (gene 4283)
Kind of test: BSK_BE3C_MIG: BioMAP Diversity Plus: BE3C Assay for Monokine induced gamma interferon (MIG) Biomarker Activity (AID 2283035).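 Also: MIG protein measured by ELISA in BE3C cultures after 24 h of dosing.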 The conditions noted are these: primary human bronchial epithelial cells; actives raise or lower the signal. In a few lines: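 Dose cells (human primary bronchial epithelial), incubate 24 h, quantify MIG by ELISA, then fit concentration–response in both directions relative to DMSO control.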

Read-out in test [20]: urokinase plasminogen activator (uPA), PLAU (gene 5328)
In words: BSK_BE3C_uPA: BioMAP Diversity Plus: BE3C Assay for urokinase plasminogen activator (uPA) Biomarker Activity (AID 2283038).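 Also: uPA protein level quantified by ELISA in cell cultures; uPA read one day after compound addition.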 The note with it: primary human bronchial epithelial cells; actives raise or lower the signal. In a few lines: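 Measured by ELISA: uPA from human primary bronchial epithelial cells 24 h after chemical treatment. Values derive from bidirectional curve fitting with DMSO serving as negative control. Total protein by SRB staining in parallel wells flagged overt cytotoxicity.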

The structures appear in SMILES notation. Values joined by “and” are separate entries in the source; they are usually repeats but may differ in a detail not shown here. Equal values may be shown once. Records with an inconclusive call do not appear. Some structures have more than one record in an assay (separate samples or runs), and their calls can disagree. Active and inactive are the calls of the source. The calls were made as follows, unless noted: active = hit-call score of the fitted dose curve at least 0.9, where 1 is the maximum; inactive = score below 0.9.

human Vitamin D Receptor (VDR), VDR (gene 7421), sequence (P11473 whole entry, looked up, the tested form may be a part): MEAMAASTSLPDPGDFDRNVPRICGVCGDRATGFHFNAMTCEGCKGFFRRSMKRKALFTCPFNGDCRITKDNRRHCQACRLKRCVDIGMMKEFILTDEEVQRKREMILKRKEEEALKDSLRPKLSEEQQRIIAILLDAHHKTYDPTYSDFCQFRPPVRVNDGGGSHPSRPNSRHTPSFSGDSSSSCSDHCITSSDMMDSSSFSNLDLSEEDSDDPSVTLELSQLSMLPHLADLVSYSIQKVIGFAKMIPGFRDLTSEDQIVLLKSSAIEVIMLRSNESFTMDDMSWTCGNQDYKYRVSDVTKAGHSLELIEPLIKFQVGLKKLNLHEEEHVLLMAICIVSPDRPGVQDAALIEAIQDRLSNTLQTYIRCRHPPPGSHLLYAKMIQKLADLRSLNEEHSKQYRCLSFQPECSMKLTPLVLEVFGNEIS

Take `COc1nc(C)nc(NC(=O)NS(=O)(=O)c2ccccc2OCCCl)n1`: the result in test [1], in [2], in test [3], in [4], in test [5] and in test [6] was inactive. Also, the outcome in test [7], in test [8], in test [9], in test [10], in test [11] and in test [12] was inactive. Further, the result in [13], in test [14], in test [15] and in test [16] was inactive.

`CCOC(=O)COc1cc(-n2ncc(C(F)(F)F)c(C)c2=O)c(F)cc1Cl`: the result in [1], in [2], in [3], in test [4], in [5] and in [6] was inactive. Also, the result in [7], in [8], in test [9], in test [10], in test [11] and in test [12] was inactive. Besides, the result in test [13], in [14] and in test [15] was inactive.

Consider `O=C(O)C1(C(=O)Nc2ccc(Cl)cc2Cl)CC1`, for which the AC50 in [1] is 4.68 µM (active); in [12], 10.7 µM (active); in test [14], 23.8 µM (active). Moreover, the result in [2], in test [3], in [4], in [5], in test [6] and in [7] was inactive. Besides, the result in [8], in test [9], in test [10], in test [11], in test [17] and in [13] was inactive. In addition, the result in [15] and in [16] was inactive.

Regarding `CCOC(=O)c1ccc(O)cc1`, the result in test [1], in [2], in test [3], in test [4], in test [5] and in test [6] was inactive. The result in test [7], in test [8], in test [9], in [10], in test [11] and in [17] was inactive. The result in test [18], in test [12], in [13], in [14] and in test [15] was inactive.

`O=C(O)c1ccccc1`: the result in test [1], in [2], in test [3], in [4], in test [5] and in test [6] was inactive. The result in test [7], in [8], in test [9], in [10], in test [11] and in [12] was inactive. Besides, the outcome in test [13], in test [14], in [19], in test [15] and in test [20] was inactive.

Take `S=C(S)NCCNC(=S)S.[Mn+2].[S-]C([S-])=NCCN=C([S-])[S-].[Zn+2]`: the AC50 is 13.3 µM (active) [middle of 4 runs] in test [1]; 1.34 µM (active) in test [6]; 8.2 µM (active) and 10 µM (active) in test [12]; 10 µM (active) in test [13]; 15.2 µM (active) in [14]. Also, the outcome in test [1], in test [2], in test [3], in [4], in test [5] and in [6] was inactive. For the same compound, the outcome in test [7], in test [8], in test [9], in test [10], in test [11] and in test [18] was inactive. Besides, the result in [12], in test [13], in test [14] and in [15] was inactive.

In general, AC50 refers to the midpoint of the concentration-response curve, whichever way the signal moves.

For the origin of these results see PubChem BioAssay (EPA / NIEHS).
